Assay results: PubChem BioAssay (NCATS)
Records with an inconclusive call do not appear. Where a call stands in place of a potency, no number is given. Active and inactive are the calls of the source. Calls follow the shape of the dose curve; as a rule, active = well fitted inhibition curve with a large enough effect; inconclusive = small, poorly fitted or top-dose-only effect; inactive = no such curve, though single readings can be large or run the other way. Where a SMILES comes first, the peptide text is derived from it. [ ]: non-standard residue; d: D form. ξ: configuration not given here. ξPhe(βξ-Me) = CC(c1ccccc1)C(N)C(=O)O; PhLac = O=C(O)[CH](O)Cc1ccccc1; NMeV = CN[CH](C(=O)O)C(C)C; 2Abz = Nc1ccccc1C(=O)O; GABA = NCCCC(=O)O
Potency is read from the fitted curve at half-maximal effect.

Experiment: P-glycoprotein substrates identified in KB-3-1 adenocarcinoma cell line, qHTS therapeutic library screen (AID 1346986); also: nearly all actives have a fitted effect of over 60% in size;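 also: potency is for cytotoxicity meaning loss of cell viability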
Settings: KB-3-1 parental cells viability, CellTiter-Glo, 72 h; series mostly up to 44.5 µM; activity change, negative = cytotoxicity: at the top concentration
How it was run: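 Viability by CellTiter-Glo after 72 h compound exposure at 37 degree C, 5% CO2. Cytotoxic call: curve class -1.1 to -2.4, maximum response >50%, AC50 < 10 uM, compared across KB-3-1 and P-gp-overexpressing KB-8-5-11.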
In the case of `CCC[C@@H]1C[C@@H](C(=O)N[C@@H]([C@H]2O[C@H](SC)[C@H](O)[C@@H](O)[C@@H]2O)[C@@H](C)O)N(C)C1`, the “outcome” value is reported as “inactive”.
With `COc1cc(/C=C/C(=O)OC2CC(C)=C(C(=O)O)/C2=C/CO[C@@H]2O[C@H](CO)[C@@H](O)[C@H](O)[C@H]2O)ccc1O` (stereo not given in full) the “outcome” value was “inactive [at 17.4 µM]”.
For `CC1(C)O[C@@]2(C)CC[C@@H]1C[C@@H]2OC1OC(CO)C(O)C(O)C1O` (stereo not given in full), the “outcome” value was “inactive”.
In the case of `CC(C)[C@@H](C)/C=C/[C@@H](C)[C@H]1CC[C@H]2C3=CC=C4C[C@@H](O)CC[C@]4(C)[C@H]3CC[C@]12C`, the “outcome” value is reported as “inactive [at 17.4 µM]”.
For `COc1cc(CCc2ccccc2)c(C(=O)O)c2c1CC(C(C)(C)O)O2` (stereo not given), the “outcome” value was “inactive”.
With `Nc1ccn([C@@H]2C(F)=C(CO)[C@@H](O)[C@H]2O)c(=O)n1` the Potency was 3.66 µM (active).
With `C[C@@H]1O[C@@H](O[C@@H]2[C@@H](O)[C@@H](O)[C@H](O[C@@H]3[C@@H](O)[C@@H](O[C@]4(CO)O[C@H](CO)[C@@H](O)[C@@H]4OC(=O)/C=C/c4ccc(O)cc4)O[C@H](CO)[C@H]3OC(=O)/C=C/c3ccc(O)cc3)O[C@H]2C)[C@H](O)[C@H](O)[C@H]1O` the outcome was “inactive [at 9.29 µM]”.
With `CCC(C)/C=C(C)/C=C/C1=CC2=C(Cl)C(=O)C(C)(OC(C)=O)C(=O)C2=CN1CCCC(=O)O` (stereo not given) the “outcome” value was “inactive [at 17.4 µM]”.
For `Cc1c(-c2ccnn2C)cc(C(=O)NCc2ccc(S(C)(=O)=O)cn2)c(=O)n1-c1cccc(C(F)(F)F)c1`, the “outcome” value was “inactive”.
In the case of `CC(C)c1ccc(CC(=O)N2CCC[C@@H](c3cccc(OC(C)(C)C(=O)O)c3)C2)cc1`, the “outcome” value is reported as “inactive”.
In the case of `CC1=C2CC3OC3(C)CCC3OC3(C)CC2OC1=O` (stereo not given), the “outcome” value is reported as “inactive”.
In the case of `O=C(O)c1cc(O[C@@H]2O[C@H](CO[C@@H]3OC[C@@H](O)[C@H](O)[C@H]3O)[C@@H](O)[C@H](O)[C@H]2O)c2ccccc2c1O`, the “outcome” value is reported as “inactive [at 17.4 µM]”.
For `CC1(C)OC(=O)C(OCC2CC2)=C1c1ccc(S(C)(=O)=O)cc1`, the “outcome” value was “inactive”.
In the case of `C/C=C1/[C@H](O[C@@H]2O[C@H](CO)[C@@H](O)[C@H](O)[C@H]2O)OC=C(C(=O)OC)[C@H]1CC(=O)O[C@@H]1O[C@H](CO)[C@@H](O)[C@H](O)[C@H]1O`, the “outcome” value is reported as “inactive [at 17.4 µM]”.
In the case of `O=C(O[C@H]1[C@@H]2C[C@@H]3OC[C@@](O)([C@H]2[C@H](O[C@@H]2O[C@H](CO)[C@@H](O)[C@H](O)[C@H]2O)O3)[C@@H]1O)c1ccccc1`, the “outcome” value is reported as “inactive [at 17.4 µM]”.
For `O=C(c1ccc(C#Cc2cccc(F)c2)cn1)N1CC2CC2C1` (stereo not given), the “outcome” value was “inactive”.
With `CCC(C)C(=O)O[C@@H]1[C@@H](O)[C@@H](O[C@H]2O[C@H](CO)[C@@H](O)[C@H](O)[C@H]2O)O[C@H](CO)[C@H]1O` (stereo not given in full) the “outcome” value was “inactive [at 17.4 µM]”.
In the case of `O=C(/C=C/c1ccc(O)cc1)O[C@H]1[C@@H]2C=CO[C@@H](O[C@@H]3O[C@H](CO)[C@@H](O)[C@H](O)[C@H]3O)[C@@H]2[C@@]2(CO)O[C@@H]12`, the “outcome” value is reported as “inactive [at 17.4 µM]”.
With `CC1(C)CCC(C)(C)c2cc([C@@H](O)C(=O)Nc3ccc(C(=O)O)cc3F)ccc21` the “outcome” value was “inactive”.
For `CC1CCC2(C(=O)OC3OC(CO)C(O)C(O)C3O)CCC3(C(=O)O)C(=CCC4C5(C)CCC(OC6OC(C)C(O)C(O)C6O)C(C)(C)C5CCC43C)C2C1C` (stereo not given), the “outcome” value was “inactive [at 17.4 µM]”.
In the case of `OC[C@H]1O[C@@H](OC(CCCCc2ccc(O)cc2)CCc2ccc(O)cc2)[C@H](O[C@@H]2OC[C@](O)(CO)[C@H]2O)[C@@H](O)[C@@H]1O` (stereo not given in full), the “outcome” value is reported as “inactive [at 17.4 µM]”.
In the case of `COc1ccc(C(O[C@@H]2O[C@H](CO)[C@@H](O)[C@H](O)[C@H]2O)C(CO)Oc2ccc(/C=C/CO)cc2OC)cc1O` (stereo not given in full), the “outcome” value is reported as “inactive [at 17.4 µM]”.
In the case of `CCC(C)C1NC(=O)C2CCCN2C(=O)C(C(C)C)NC(=O)c2ccccc2NC(=O)C(Cc2ccc(O)cc2)NC(=O)C(C)NC(=O)C(C(C)O)NC1=O` (stereo not given) (cyclo([2Abz]VPITAY); configuration not given here), the “outcome” value is reported as “inactive [at 17.4 µM]”.
With `C/C(=C\CCC(C(=O)O)C1CCC2(C)C3=C(CCC12C)C1(C)CCC(=O)C(C)(C)C1CC3)C(=O)O` (stereo not given) the “outcome” value was “inactive [at 17.4 µM]”.
For `COCCN(C)Cc1ccc2nc3sc(C(=O)N(C)C4CCCCC4)cn3c2c1`, the “outcome” value was “inactive”.
In the case of `CC(C)CC1NC(=O)C(C(C)c2ccccc2)NC(=O)C(C(C)C)NC(=O)C(C)NC(=O)CCCNC(=O)C(Cc2c[nH]c3ccccc23)NC(=O)C(C)NC1=O` (stereo not drawn) (cyclo([GABA]AV[ξPhe(βξ-Me)]LAW); configuration not given here), the “outcome” value is reported as “inactive [at 17.4 µM]”.
For `NCCOCCOCCNC(=O)Cc1ccc(Nc2nc(NCc3ccc(F)cc3)nc(NCC3CCCCC3)n2)cc1`, the “outcome” value was “inactive”.
In the case of `CC1=C2C=C(CO)C(CO)CCC2(C)CCC1=O` (stereo not given), the “outcome” value is reported as “inactive”.
For `CC(/C=C/[C@]1(O)[C@@]2(C)CO[C@@]1(C)C[C@@H](O)C2)=C\C(=O)O[C@@H]1O[C@H](CO)[C@@H](O)[C@H](O)[C@H]1O`, the “outcome” value was “inactive [at 17.4 µM]”.
In the case of `C=C1CCC2C(C)(COC3OC(COC(=O)CC(=O)O)C(O)C(O)C3O)CCCC2(C)C1CCC1=CCOC1=O` (stereo not given), the “outcome” value is reported as “inactive [at 17.4 µM]”.
With `CC1CC(O)C2(C)C(C(=O)O)=CCCC2C1(C)CCc1ccoc1` (stereo not given) the “outcome” value was “inactive”.
In the case of `Cc1ccc(Sc2cncc3sc(C(N)=O)cc23)cc1`, the “outcome” value is reported as “inactive”.
For `Clc1ccc2c(c1)C1=NCCN1c1c(-c3noc(C4CC4)n3)ncn1-2`, the “outcome” value was “inactive”.
With `CC(=O)O[C@@H]1C[C@]2(C)[C@@]3(CCC4[C@@]5(C)CC[C@H](O[C@@H]6O[C@H](C(=O)O)[C@@H](O)[C@H](O[C@@H]7O[C@H](CO)[C@H](O)[C@H](O)[C@H]7O[C@@H]7O[C@@H](C)[C@H](O)[C@@H](O)[C@H]7O[C@@H]7OC[C@](O)(CO)[C@H]7O)[C@H]6O[C@@H]6O[C@H](CO)[C@H](O)[C@H](O)[C@H]6O)C(C)(C)C5CC[C@]42C)O[C@@H](O)[C@]12C3CC(C)(C)[C@@H](OC(=O)/C=C/c1ccc(O)c(O)c1)[C@@H]2OC(=O)/C=C/c1ccccc1` (stereo not given in full) the outcome was “inactive [at 9.29 µM]”.
With `C=CC(C)(C)O[C@@H]1O[C@H](CO[C@@H]2OC[C@](O)(CO)[C@H]2O)[C@@H](O)[C@H](O)[C@H]1O` the “outcome” value was “inactive”.
In the case of `COc1ccc(C)c2sc(NC(=O)c3ccncc3)nc12`, the “outcome” value is reported as “inactive”.
For `CNC(=O)c1ccc2cc([C@@]3(O)CCn4cncc43)ccc2c1`, the “outcome” value was “inactive”.
In the case of `COc1ncc(-c2ccc3c(Nc4cc(Oc5cc(F)cc(F)c5)cc(C(=O)O)c4)c(S(=O)(=O)NC4CC4)cnc3c2)c(OC)n1`, the “outcome” value is reported as “inactive”.
With `CC(C)C(C(=O)N1CCCC1C(=O)O)N(C)C(=O)C(O)Cc1ccccc1` (stereo not given) (H-[PhLac]-[NMeV]-Pro-OH; configuration not given here) the “outcome” value was “inactive”.
In the case of `CC[C@H]1OC(=O)[C@H](C)[C@@H](O[C@H]2C[C@@](C)(OC)[C@@H](O)[C@H](C)O2)[C@H](C)[C@@H](O[C@@H]2O[C@H](C)C[C@H](N(C)C)[C@H]2O)[C@@](C)(O)C[C@@H](C)[C@@H]2N[C@@H](COCCOC)OC([C@H]2C)[C@]1(C)O`, the “outcome” value is reported as “inactive”.
